SENP8 block-1: blocks the human protease SENP8. purified SENP8, Z-RLRGG-aminoluciferin cleavage, luminescence. AID 2540. inhibition, % at 10 µM. Q96LD8. 330,000 compounds, 1.2% hits; in the data active = inhibition above about 50%
Target sequence (Q96LD8 whole entry, looked up): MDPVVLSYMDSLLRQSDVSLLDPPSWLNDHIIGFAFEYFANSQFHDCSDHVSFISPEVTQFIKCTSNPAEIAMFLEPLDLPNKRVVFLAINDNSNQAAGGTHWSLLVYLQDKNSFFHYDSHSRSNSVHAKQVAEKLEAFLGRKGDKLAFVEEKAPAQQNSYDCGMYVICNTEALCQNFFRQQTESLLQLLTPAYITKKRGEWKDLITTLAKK
HSP90 inh: blocks HSP90-mediated luciferase refolding in reticulocyte lysate. Rabbit reticulocyte lysate, luciferase refolding luminescence, 3 h. inhibition, % at 5.6 µM. 290,000 compounds, 0.91% hits. AID 1789;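 active = inhibition above the screen-wide mean plus 3 SD, computed separately per campaign, cut at about 16% in these data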;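 note: inhibitors lower the luminescence because luciferase stays unfolded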
Platelet DG rel: modulates dense granule release in human platelets | human platelet-rich plasma, SFLLRN dense granule ATP release, luminescence | inhibition, %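 (compounds screened at 7.5 µM in platelet-rich plasma)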 | 300,000 compounds, 0.22% hits | AID 1663;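 active = mean replicate score, as percent of positive control, at or above 50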
SENP7 inh: SENP7 protease inhibition; 330,000 compounds, 1.5% hits; AID 434973; inhibition, % at 5 µM; Q9BQF6; recombinant SENP7, Z-RLRGG-aminoluciferin luminescence, 40 min;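 active = inhibition above about 50% at the single test dose, limit read from the data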
Target sequence (Q9BQF6 706-1050 limits assumed): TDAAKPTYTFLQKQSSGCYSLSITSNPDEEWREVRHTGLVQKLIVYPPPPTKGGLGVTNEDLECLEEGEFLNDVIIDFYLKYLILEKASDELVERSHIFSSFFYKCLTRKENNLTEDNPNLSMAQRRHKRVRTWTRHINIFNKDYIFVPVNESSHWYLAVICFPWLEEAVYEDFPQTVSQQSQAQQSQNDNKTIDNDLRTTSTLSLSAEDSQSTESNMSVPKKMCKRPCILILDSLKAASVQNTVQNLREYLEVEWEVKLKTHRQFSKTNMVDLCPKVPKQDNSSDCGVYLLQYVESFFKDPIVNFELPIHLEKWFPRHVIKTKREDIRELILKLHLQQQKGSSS
SENP8 block-2: inhibitors of human SENP8 protease | 360,000 compounds, 0.64% hits | AID 602440 | recombinant SENP8, Nedd8 substrate fluorescence | Q96LD8 | inhibition, % at 20 µM; in the data active = inhibition mostly above about 40%, no sharp cut-off; inactive = mostly below about 27%
SENP6 inh: blocks the human protease SENP6; Recombinant SENP6 catalytic domain, aminoluciferin luminescence; AID 2599; inhibition, % at 10 µM; 330,000 compounds, 1.8% hits;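 active = inhibition above about 50% at the single tested dose, limit read from the data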
A number is an active result; - = inactive; . = no result shown. Only some compounds are listed: those with a hit (about 2.8% of all), similar ones and a draw of the others.

SMILES	SENP8 block-1	HSP90 inh	Platelet DG rel	SENP7 inh	SENP8 block-2	SENP6 inh
COc1ccc(/C=C/c2nc(-c3ccccc3O)n(-c3ccccc3)n2)cc1	-	-	-	-	-	-
COc1cc2c(cc1OC)-c1cc(Nc3ccccc3)nc(=O)n1CC2	-	-	131	-	-	-
COc1ccc(Br)cc1/C=N/Nc1cccc(C(=O)O)c1	-	-	-	-	-	-
C/C(=N\Nc1nc2c(s1)CCCC2)c1ccccc1	-	16.4	-	-	-	-
O=C(CN1CCN(Cc2cccc3ccccc23)CC1)NCCc1ccccc1	-	-	-	-	-	-
Cc1nn(-c2ccccc2)c(C)c1/C=N/NC(=O)CSc1nnc(-c2ccccc2)n1-c1ccc(Cl)cc1	-	-	-	-	-	-
CC1(Oc2cccc(C#N)c2)CCN(Cc2csc3ccccc23)C1 (stereo unspecified)	.	.	.	.	-	.
CSCCC(NC(C)=O)C(=O)Oc1ccc2c3c(c(=O)oc2c1)CCCC3 (stereo unspecified)	.	-	.	.	-	.
Cc1[nH]c2ccccc2c1N=Nc1ccc(F)cc1	-	-	-	-	47	-
OC[C@@H]1CN(Cc2ccc(-c3ccccc3)cc2)C[C@H](n2cnc3c(N4CCOCC4)ncnc32)O1	.	.	.	.	-	.
N#C/C(=C\c1ccc(OCc2ccc(C(=O)O)cc2)cc1)C(=O)N1CCOCC1	-	72.6	-	-	-	-
CCC(CO)Nc1ncnc2c1cnn2-c1ccc(OC)cc1 (stereo unspecified)	-	-	-	-	-	-
CCC(=O)Nc1nc2ccc(S(C)(=O)=O)cc2s1	-	-	-	-	-	-
Cc1ccc(S(=O)(=O)N2CCOCC2)cc1C(=O)N1CCN(c2ccc(C(F)(F)F)cn2)CC1	-	.	.	-	-	-
CC(C)N1CC(=O)N2CSCC2C1=O (stereo unspecified)	.	.	.	.	-	.
O=C(COC(=O)c1cc(S(=O)(=O)N2CCOCC2)ccc1O)NCc1ccc2c(c1)OCO2	-	.	.	-	-	-
Cn1cc(/C=C2\SC(=S)N(NC(=O)c3ccccc3Cl)C2=O)c2ccccc21	.	-	.	.	44	.
COc1ccc(CNC(=O)c2ccc(CS(=O)(=O)Cc3ccccc3F)o2)cc1	-	-	-	-	-	-
NC(=O)c1ccccc1N/C=C/C(=O)c1ccc(F)cc1	81	-	-	91	-	97
CC1CCCN(c2ccc(/C=C(\C#N)c3nn(-c4ccccc4)c(N)c3C#N)cc2[N+](=O)[O-])C1 (stereo unspecified)	-	-	.	-	47	-
N=C1CCC(=N)c2c1c(O)c1ccccc1c2O	-	-	-	-	89	63
Oc1ccc(-c2cnc(-c3ccc(O)cc3)nc2)cc1	-	-	-	-	-	-
COc1cccc(Nc2nc(-c3sc(NC(=O)c4ccco4)nc3C)cs2)c1	-	-	-	-	-	-
OC(COCC1COc2ccccc2O1)CN1CCN(c2ccccn2)CC1 (stereo unspecified)	-	19	-	-	-	-
O=C(CSc1nnc(SCc2ccc(Cl)cc2)s1)N/N=C/c1ccc(C(=O)O)cc1	65	-	-	-	-	85
SMILES	SENP8 block-1	HSP90 inh	Platelet DG rel	SENP7 inh	SENP8 block-2	SENP6 inh
COc1ccc(CNC(=O)C(C)N2C(=O)COc3ccc(C)cc32)c(OC)c1 (stereo unspecified)	-	-	-	-	-	-
O=C(C(c1ccccc1)C(O)c1ccccc1)N1CCOCC1 (stereo unspecified)	.	.	.	.	-	.
CCN1C(=O)C(=Cc2cccc(OC)c2Oc2ccc([N+](=O)[O-])cc2[N+](=O)[O-])SC1=S	95	-	-	54	-	81
O=C(NCCN1CCCCC1)Nc1cccc(F)c1	-	16.1	-	-	-	-
Cc1ccccc1C=O	-	.	.	-	-	-
O=C(Nc1ccc(NC(=O)c2ccccn2)cc1)C(=O)Nc1ccc2c(c1)OCCO2	-	-	-	-	-	-
N#C/C(=C\c1ccccc1O)C(=O)Nc1cccnc1	50.6	-	-	75.1	-	76.8
CN(C)S(=O)(=O)c1cccc(NC(=S)N/N=C/c2ccc(O)c(O)c2O)c1	.	-	-	.	43	.
Oc1c(C=NCc2ccccc2)sc2ccccc12	-	24	-	-	-	-
COc1ccc(N2CCN(C(=O)c3ccc(C)c(Cl)c3)CC2)cc1	-	-	-	-	40.1	-
CC(C)n1nnnc1-c1cccc(Cl)c1	-	-	-	-	-	-
CC(=O)Oc1cc(O)c2c(=O)c(OC(C)=O)c(-c3ccc(OC(C)=O)c(OC(C)=O)c3)oc2c1	-	.	-	-	40	-
Oc1cccc(C=NCc2ccccc2)c1O	-	-	-	-	54	-
Cc1ccc(NC(=O)CSCC(=O)N2CCCc3ccccc32)cc1	-	.	-	-	-	-
CC(/C=C(\NC(=O)c1ccccc1)C(=O)N=Nc1c(O)[nH]c2ccc(C)cc12)=C\c1ccccc1	-	-	-	-	51	-
O=[N+]([O-])c1ccc(N2CCN(S(=O)(=O)c3ccc(Cl)cc3)CC2)cc1NCc1cccnc1	-	-	-	-	-	-
FC(F)(F)c1ccc2c(c1)C1C=CCC1C(c1ccncc1)N2 (stereo unspecified)	.	-	-	.	43.7	.
N#C/C(=C\c1cccn1S(=O)(=O)c1cccc([N+](=O)[O-])c1)S(=O)(=O)c1ccc(F)cc1	.	.	.	.	-	.
COc1ccc(Nc2cc3n(c(=O)n2)CCc2cc(OC)c(OC)cc2-3)cc1	-	-	61	-	-	-
Cc1ccc(C(=O)/C=C/Nc2ccccc2C(N)=O)o1	-	-	-	-	-	-
CCOc1ccc(-n2c(C)nc(O)c2N=Nc2ccccc2)cc1	-	-	-	-	43.0	-
O=C(O)Cc1sc(N/N=C\c2ccccc2)nc1-c1ccccc1	-	-	-	-	-	-
COc1ccc(NC(=O)Nc2ccc(F)c(Cl)c2)cc1	-	-	-	51	-	-
CC(C)NC(=O)/C(C#N)=C/c1ccc(N(C)C)o1	-	-	-	-	40.5	-
CS(=O)(=O)c1ncc(Cl)c(C(=O)Nc2ccc3ccccc3c2)n1	.	-	79.4	.	-	.
SMILES	SENP8 block-1	HSP90 inh	Platelet DG rel	SENP7 inh	SENP8 block-2	SENP6 inh
COC(=O)Nc1nnc(/C=C/c2ccc(OC)cc2)s1	-	-	-	-	-	59
COc1cc(/C=C(\C#N)C(=O)N2CCOCC2)ccc1OCc1ccccc1	-	-	-	-	-	-
C[C@H]1CN([C@@H](C)CO)C(=O)CCCn2nncc2CO[C@@H]1CN(C)Cc1cccc(C(=O)O)c1	.	.	.	.	-	.
CN(CC(=O)Nc1ccccc1Br)C(=O)CNC(=O)c1ccco1	-	.	-	-	-	-
Cc1nc2c(-c3ccc(F)cc3)c(C)nn2c(C)c1CCC(=O)Nc1ccccc1	-	-	-	-	-	61
Cc1ccccc1COc1ccc2oc(C)c(C(=O)O)c2c1	-	-	-	-	-	-
O=c1nccc(N/N=C/c2ccccc2O)[nH]1	-	16	63	-	-	-
Cn1c(O)c(/C=N/NC(=O)c2cc3ccccc3cc2O)c2ccccc21	93	-	-	-	-	97
